G9a block – G9a (human) methyltransferase inhibition. 8.8% of 350,000 active. AID 504332. G9a H3K9 monomethylation, AlphaScreen, 2 h. Potency, µM (doses to about 102 µM), for inactives: at the highest dose activity, negative = inhibition, hits mostly inhibitors. Q96KQ7; note: potency is the fitted concentration of half-maximal effect; % is set by controls: 0 for no effect and ±100 for the full control effect; nearly all actives have a fitted effect of over 75% in size
Target sequence (Q96KQ7 913-1193 limits assumed): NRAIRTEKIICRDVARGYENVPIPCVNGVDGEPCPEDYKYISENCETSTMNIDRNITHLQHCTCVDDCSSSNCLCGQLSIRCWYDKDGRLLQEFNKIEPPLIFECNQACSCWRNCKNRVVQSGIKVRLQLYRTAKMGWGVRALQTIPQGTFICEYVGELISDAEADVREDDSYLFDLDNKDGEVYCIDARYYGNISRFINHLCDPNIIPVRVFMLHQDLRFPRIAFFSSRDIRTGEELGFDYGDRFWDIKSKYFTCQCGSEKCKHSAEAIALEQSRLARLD
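Methyltransferase reactions run at room temperature for 2 h (20 nM enzyme, 500 nM biotin-H3K9 peptide, 20 uM SAM) after a 15 min compound preincubation; product detected by AlphaScreen beads and anti-H3K9me1 antibody.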
BAZ2B inh – BAZ2B (human) inhibition; Q9UIF8; AlphaScreen BAZ2B-H3K14Ac peptide displacement; Potency, µM (titrated, usually from 114 µM), for inactives: at the top dose activity change, negative = inhibition, actives largely listed as inhibitors; 4.4% of 360,000 active; note: potency is the fitted concentration of half-maximal effect; % is set by controls: 0 for no effect and ±100 for the full control effect; nearly all actives have a fitted effect of over 60% in size
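In this displacement format the biotinylated H3(5-23) peptide acetylated at Lys14 serves as ligand at 50 nM, with BAZ2B at 50 nM in PBS pH 7.4 containing 0.01% Tween-20. Donor and acceptor beads are 10 ug/mL final.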
Six1-Eya2 blk – inhibitors of human Six1/Eya2 interaction; Q15475+O00167; AlphaScreen GST-Six1/His-Eya2 binding, biochemical; hits give low values; activity change, % (no concentration beside the values); 0.56% of 360,000 active; AID 651725; in the data active = activity change below about -65%; inconclusive = mostly about -30% to -63%; note: % is set by controls: 0 for no effect and ±100 for the full control effect
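GST-Six1 + His-Eya2 (5X stock: 250/500 nM); Tris pH 8.0, 300 mM NaCl, 0.05% BSA, 0.02% Tween 20; GSH donor/Ni acceptor beads; 1 h 37 °C dark; AlphaScreen readout.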
CtBP-E1A inh – blocks the CtBP interaction with E1A. AlphaScreen GST-E1A/His-CtBP binding, 1536-well; hits give low values. activity change, % (concentration not given with the values). 0.49% of 340,000 active. AID 651724; in the data active = activity change below about -65%; inconclusive = mostly about -30% to -63%; note: % is set by controls: 0 for no effect and ±100 for the full control effect
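Protein mix (5X: 125 nM each GST-E1A, His-CtBP) was incubated with pinned compound 2 h at 37 deg C in dark, in 50 mM Tris pH 8.0 buffer with 300 mM NaCl. Glutathione donor and nickel acceptor beads followed; AlphaScreen signal read after 1 h.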
HP1b binding inh – blocks HP1-beta chromodomain binding to methylated histone tails; AlphaScreen HP1-beta / biotin-H3K9me3 peptide binding; 0.56% of 390,000 active; Potency, µM (highest dose often 114 µM), for the others: top-dose activity change, negative = inhibition, most hits filed as inhibitors; note: potency is the fitted concentration of half-maximal effect; nearly all actives have a fitted effect of over 70% in size
Target sequence (P83916 whole entry, looked up): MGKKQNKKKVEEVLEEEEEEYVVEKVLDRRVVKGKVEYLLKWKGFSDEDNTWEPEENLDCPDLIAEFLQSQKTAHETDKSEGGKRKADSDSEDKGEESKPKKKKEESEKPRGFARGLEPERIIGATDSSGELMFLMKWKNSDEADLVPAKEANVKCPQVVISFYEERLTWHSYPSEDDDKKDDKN
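Compound inhibition of the preformed complex between 50 nM HP1-beta and 50 nM biotinylated H3K9me3 peptide was read by AlphaScreen. Buffer was PBS pH 7.4 with 0.01% Tween-20. Incubations ran 30 min at room temperature, with 10 ug/mL donor/acceptor beads.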
JMJD2A Tudor inh – JMJD2A Tudor domain (human) inhibition | O75164 | AlphaScreen JMJD2A-Tudor / H3K4me3 peptide binding | Potency, µM (doses to about 114 µM), without a hit: at the top dose activity change, negative = inhibition, most hits filed as inhibitors | 4.4% of 390,000 active | AID 504339; note: potency is the fitted concentration of half-maximal effect; % is set by controls: 0 for no effect and ±100 for the full control effect; nearly all actives have a fitted effect of over 50% in size
The depositor's hits bear a star; ? = inconclusive; . = no result given; ! = not active in a repeat; [ ] = remark or other dose. A selection: hits, their analogues and other compounds. The true share with any hit is near 10%. Unless noted, calls come from the whole dose curve; as a rule, active = well fitted inhibition curve with a large enough effect; inconclusive = small, poorly fitted or top-dose-only effect; inactive = no such curve, though single readings can be large or run the other way.

SMILES | G9a block | BAZ2B inh | Six1-Eya2 blk | CtBP-E1A inh | HP1b binding inh | JMJD2A Tudor inh
Cc1nc(Nc2ccccc2Cl)sc1C(=O)Nc1ccccc1 | 28.2µM* | ? | -14.4 | -2.3 | 22.4% | -19.9%
O=C(Nc1cccc(F)c1)N1CCCC2(CCN(C(=O)c3ccco3)CC2)C1 | -1.3%[12.7 µM] | . | . | . | . | .
COc1ccc(C2C(C(=O)/C=C/c3ccco3)=C(O)C(=O)N2CCN2CCOCC2)cc1 (centres undefined) | ? | 79.4µM* | 0.1 | -1.0 | 17.4% | -33.6%
O=c1c2ccccc2nc(COc2ccccc2)n1/N=C/c1cc([N+](=O)[O-])ccc1O | -6.3% | -3.9% | -88.9* | -4.9 | 13.0% | -27.5%
N#Cc1ccccc1NC(=O)c1ccc2c(c1)OCCO2 | 16.6% | -21.1% | 17.1 | 4.2 | 10.4% | -10.6%
CCCc1nnc(NC(=O)CN2CCN(C)CC2)s1 | ? | 79.4µM* | 4.0 | 8.3 | 34.5% | -19.7%
CCN(CC)CCN1C(=O)C(=O)/C(=C(/O)c2c(C)[nH]c(C(=O)OC)c2C)C1c1ccc(OC)cc1 (centres undefined) | 79.4µM* | -8.5% | 0.7 | -4.1 | 16.2% | -23.0%
COc1cc(NC(=O)CN2CCN(CC(=O)Nc3ccccc3OC)CC2)cc(OC)c1 | 44.7µM* | -0.9% | 2.8 | 0.4 | 32.7% | -18.1%
O=C(O)c1ccc(-c2ccc(/C=C3\NC(=O)N(Cc4ccc(Cl)cc4)C3=O)o2)cc1 | 50.1µM* | ? | 7.1 | . | 10.8% | -26.5%
COC(=O)c1ccccc1NC(=O)CSc1nnc(CNS(=O)(=O)c2ccc(C)cc2)n1C | -40.2%[12.7 µM] | -2.8% | -5.2 | 1.9 | 46.7% | 1.4%
c1ccc2c(c1)nc(NCCN1CCOCC1)c1nncn12 | 50.1µM* | 11.6% | 1.3 | 0.2 | 39.2% | -7.6%
CCOc1cc(N2CCOCC2)c(OCC)cc1NC(=O)c1ccc(S(=O)(=O)N2CC(C)OC(C)C2)cc1 (centres undefined) | . | . | -0.8 | . | -3.1% | ?
CCCCCCC(=O)N(O)C1CC(=O)N(c2ccc(Cl)cc2)C1=O (centres undefined) | . | -19.2% | -4.3 | 3.9 | 39.8µM* | 31.6µM*
O=C(NN1C(=O)/C(=C/c2ccc(O)cc2)SC1=S)c1cccc(O)c1 | 44.7µM* | ? | -1.1 | . | -14.9% | ?
COc1ccc(C(=O)Nc2ccc(N3CCOCC3)cc2)cc1S(=O)(=O)NC1CCCC1 | 31.6µM* | -29.2% | -5.0 | 0.1 | 7.8% | -24.8%
COc1ccc(NC(C)C(=O)N/N=C/c2c(O)ccc3ccccc23)cc1 (centres undefined) | 44.7µM* | -0.1% | -16.3 | -10.0 | 50.2% | -13.4%
COc1ccc(NC(=O)Cn2nnc(C(=O)NCc3cccs3)c2N)c(OC)c1 | 0.4%[59 µM] | -15.7% | 7.0 | -11.3 | -19.0% | 22.4µM*
COc1ccc(Cl)cc1C(=O)NC(C)C | 19.1% | -3.9% | 19.1 | 8.4 | 18.3% | -5.4%
COc1ccc(S(=O)(=O)N2CCc3ccccc32)cc1C(=O)NCCc1ccccn1 | ? | 19.2% | 13.5 | -1.0 | 30.3% | -21.1%
CC(C(=O)NCc1ccc(Cl)cc1)n1ccc2cc(S(=O)(=O)N3CCCCCC3)ccc21 (centres undefined) | -2.8%[59 µM] | 6.0% | . | . | 62.0% | -1.0%
C#CCOCCOCCOCCNc1nc(N2CCN(C(=O)Cn3cc(CCCCN)nn3)CC2)nc(N2CCN(C(=O)[C@H](C)n3cc(CCCN=C(N)N)nn3)CC2)n1 | 28.2µM* | ? | . | . | . | .
CCC(=O)Nc1ccc(C)cc1-c1nc2ccccc2n(CC(=O)Nc2ccccc2Cl)c1=O | 6.2%[59 µM] | -5.8% | . | . | 24.8% | -7.3%
c1cc2c3c(cccc3c1)NC1(CCCCC1)N2 | 1.12µM* | -31.8% | -5.6 | -5.3 | -6.7% | -30.2%
CCOc1ccc(C2/C(=C(\O)c3c(C)[nH]c(C(=O)OC)c3C)C(=O)C(=O)N2CCN(C)C)cc1 (centres undefined) | 44.7µM* | -0.3% | -8.9 | -5.0 | 3.9% | 35.5µM*
O=C(NNC(=S)Nc1ccccc1)NNC(=S)Nc1ccccc1 | 14.1µM* | -19.6% | 4.8 | 1.0 | 6.2% | -26.5%
SMILES | G9a block | BAZ2B inh | Six1-Eya2 blk | CtBP-E1A inh | HP1b binding inh | JMJD2A Tudor inh
Cc1ccc(CN(Cc2ccco2)C(=O)c2ccco2)cc1 | -37.9% | -36.2% | -13.4 | -8.1 | -17.1% | -26.1%
O=C(NCc1ccccn1)c1ccc(Cl)c(S(=O)(=O)NCc2ccccc2)c1 | 35.6%[12.7 µM] | -3.1% | -15.1 | . | 42.1% | -5.1%
CCOc1ccc(C2C(=O)N(C3CCCCCC3)CC(=O)N2CCc2ccc(OC)c(OC)c2)cc1OC (centres undefined) | -4.8%[59 µM] | -0.5% | . | . | 20.2% | -24.2%
Cc1ccc(C(=O)O)cc1-c1ccc(/C=C2/NC(=O)N(c3ccccc3)C2=O)o1 | 10µM* | 31.6µM* | -73.9* | -20.4 | ? | 50.1µM*
Cn1nc(-c2ccccc2)c2cc(C(=O)O)sc21 | ? | -19.0% | ? | ? | 8.8% | 0.7%
CCOc1cc(CN2CCN(C(=O)c3cccc4ccccc34)CC2)ccc1OC | 22.4µM* | 50.1µM* | -3.3 | . | ? | 20µM*
CN(C)c1cc(-c2cccc(NS(C)(=O)=O)c2)ncn1 | -9.4%[0.501 µM] | . | . | . | . | .
O=C(/C=C/c1ccco1)Oc1cc(Br)cc(/C=N/NC(=O)c2ccccc2O)c1 | -15.6% | -4.1% | -88.5* | -92.2* | -9.5% | -33.1%
CC1(C)OC(C)(C)/C(=C/Nc2ccc(O)cc2)C1=O | 8.91µM* | ? | -20.9 | -3.0 | -27.3% | ?
COc1ccc(Nc2cc(NCCCO)c([N+](=O)[O-])c3nonc23)cc1 | -2.9% | -8.1% | -24.7 | ? | 17.8% | -6.4%
COc1ccc(C(=O)NCCn2cc(SCC(=O)Nc3ccc(F)cc3)c3ccccc32)cc1 | 4.7%[59 µM] | -25.8% | . | . | 27.0% | -17.9%
O=C1C2CC(O)CN2C(=S)N1Cc1ccccc1 (centres undefined) | 23.9%[12.7 µM] | -2.8% | -16.2 | 0.5 | ? | -16.6%
O=S(=O)(NCc1ccccn1)C(F)(F)F | . | 50.1µM* | -4.7 | -10.0 | 36.2% | 5.01µM*
Nc1cc(Cl)ccc1N1CCCC1 | 14.1µM* | ? | -0.9 | -1.8 | -15.8% | ?
O=C1C(=O)c2ccccc2C(O)=C1c1ccccc1F | ? | ? | 6.7 | 5.4 | -15.5% | -23.6%
Cc1cc(F)ccc1Oc1cc(NN2CCCCC2)c([N+](=O)[O-])cc1[N+](=O)[O-] | ? | ? | -20.7 | -16.7 | -14.7% | ?

Compound activity: PubChem, National Center for Advancing Translational Sciences (NCATS)
